The supplement of paper PMC13380429

System: Vero E6 infected with SARS-CoV-2
Experiment: inhibition of SARS-CoV-2 cytopathic effect; higher = more antiviral protection, active = above 15
Conditions: 48 h

Measured: inhibition of SARS-CoV-2 cytopathic effect

CCOC(=O)c1ccc(NC2CCCCC2)c(N)c1 [ferrostatin-1]
inactive: 1 nM 0.05% | 8.33 nM 3.56% | 100 nM 2.61% | 833.33 nM 2.6% | 10000 nM 2.1%

CC(=O)OCC(=O)[C@@]1(OC(C)=O)[C@@H](C)C[C@H]2[C@@H]3C[C@H](F)C4=CC(=O)C=C[C@]4(C)[C@@]3(F)[C@@H](O)C[C@@]21C [diflorasone-diacetate]
inactive: 1 nM 3.78% | 8.33 nM 2.43% | 100 nM 1.22% | 833.33 nM 0.13% | 10000 nM 1.53%

OCc1ccc(O[C@@H]2O[C@H](CO)[C@@H](O)[C@H](O)[C@H]2O)cc1 [gastrodin]
inactive: 1 nM -0.38% | 8.33 nM -2.3% | 100 nM -2.66% | 833.33 nM -2.37% | 10000 nM -4.3%

NC[C@@H](O)CC(=O)O [aminohydroxybutyric-acid]
inactive: 1 nM -3.49% | 8.33 nM -1.06% | 100 nM -2.52% | 833.33 nM -2.28% | 10000 nM -0.71%

CCOC(=O)[C@H](Cc1ccc([N+](=O)[O-])cc1)NC(=O)c1ccccc1
inactive: 1 nM 0.55% | 8.33 nM 1.63% | 100 nM 2.6% | 833.33 nM -1.21% | 10000 nM 0.3%

Cc1c(N)c(=O)n(-c2ccccc2)n1C [ampyrone]
inactive: 1 nM -3.22% | 8.33 nM -2.95% | 100 nM -3.07% | 833.33 nM -2.31% | 10000 nM -1.12%

CC(=O)OCC(=O)[C@H]1CC[C@H]2[C@@H]3CC[C@H]4C[C@H](O)CC[C@]4(C)[C@H]3C(=O)C[C@]12C [alfadolone-acetate]
inactive: 1 nM 3.28% | 8.33 nM 3.18% | 100 nM 2.11% | 833.33 nM 1.64% | 10000 nM -4.57%

COc1ccccc1OCCNCC(O)COc1cccc2[nH]c3ccccc3c12 (stereo not given) [carvedilol]
inactive: 1 nM 2.73% | 8.33 nM 3.88% | 100 nM 0.32% | 833.33 nM -1.02% | 10000 nM -1.85%

C[C@@H]1Cc2c([nH]c3ccccc23)[C@@H](c2c(F)cc(/C=C/C(=O)O)cc2F)N1CC(C)(C)F
inactive: 1 nM 0.69% | 8.33 nM 1.08% | 100 nM -2.47% | 833.33 nM -1.93% | 10000 nM -3.78%

CC(C)C(=O)SCCCCC[C@H](NC(=O)OC(C)(C)C)C(=O)NC12CC3CC(CC(C3)C1)C2
inactive: 1 nM -5.42% | 8.33 nM -0.36% | 100 nM -0.22% | 833.33 nM 2.47% | 10000 nM -6.65%

CCCCc1ccc2[nH]c(NC(=O)OC)nc2c1 [parbendazole]
inactive: 1 nM 0.24% | 8.33 nM 0.63% | 100 nM -0.29% | 833.33 nM -0.99% | 10000 nM -1.63%

Cc1cc(C)cc(NC(=O)Cc2ccc(OC(C)(C)C(=O)O)cc2)c1 [efaproxiral]
inactive: 1 nM -0.22% | 8.33 nM -2.52% | 100 nM 1.44% | 833.33 nM 1.37% | 10000 nM -1.51%

CN1C(=O)N(C)C2C1N(C)C(=O)N2C (stereo not given) [mebicar]
inactive: 1 nM -5.8% | 8.33 nM -1.8% | 100 nM -3.06% | 833.33 nM -1.23% | 10000 nM -2.18%

O=C(Cc1ccc(-c2ccccc2)cc1)Nc1ccccn1 [difenpiramide]
inactive: 1 nM 2.42% | 8.33 nM 3.03% | 100 nM -1.56% | 833.33 nM 6.97% | 10000 nM 14.8%

CN1CC2c3ccccc3Oc3ccc(Cl)cc3C2C1 (stereo not given) [asenapine]
inactive: 1 nM 1.23% | 8.33 nM -0.6% | 100 nM 1.72% | 833.33 nM -0.01% | 10000 nM 6.35%

O=C(Nc1c(Cl)cncc1Cl)c1ccc(OC(F)F)c(OCC2CC2)c1 [roflumilast]
inactive: 1 nM -0.45% | 8.33 nM 1.68% | 100 nM 0.72% | 833.33 nM -0.19% | 10000 nM 0.85%

CC(C)(C)[C@]1(O)CCN2C[C@H]3c4ccccc4CCc4cccc(c43)[C@@H]2C1 [butaclamol]
inactive: 1 nM 1.69% | 8.33 nM 1.31% | 100 nM 0.21% | 833.33 nM 1.72% | 10000 nM -3.01%

c1cnc2cc3c(cc2n1)[C@@H]1CNC[C@H]3C1 [varenicline]
inactive: 1 nM 1.15% | 8.33 nM 1.67% | 100 nM -1.63% | 833.33 nM -1.66% | 10000 nM 3.97%

CCOC(=O)C1=C(N)Oc2ccc(Br)cc2C1C(C#N)C(=O)OCC (stereo not given)
inactive: 1 nM -0.86% | 8.33 nM 0.28% | 100 nM 0.47% | 833.33 nM 0.895% | 10000 nM 2.46%
